Results: ChEMBL document CHEMBL3988442, “University of Dundee, Small-Polar-MMV Screening Library” (2021)
For some assays here: Entries with a potency or affinity are not part of this list.

Key:
Design in all cases: scale not given: direction of the effect not stated beside the values
[1] = target: Protein translocase subunit SecA (Escherichia coli (strain K12)) (UniProt P10408); experiment: Assay to Identify E. coli SecA ATPase Inhibitors; type: functional; conditions: 30 µM
[2] = target: T1, Ubiquitin-activating enzyme e1, putative (Leishmania donovani (strain BPK282A1)) (UniProt E9BSI1); experiment: Leishmania donovani Ubiquitin Activating Enzyme (LdE1); type: functional; conditions: 30 µM
T1 sequence (whole entry): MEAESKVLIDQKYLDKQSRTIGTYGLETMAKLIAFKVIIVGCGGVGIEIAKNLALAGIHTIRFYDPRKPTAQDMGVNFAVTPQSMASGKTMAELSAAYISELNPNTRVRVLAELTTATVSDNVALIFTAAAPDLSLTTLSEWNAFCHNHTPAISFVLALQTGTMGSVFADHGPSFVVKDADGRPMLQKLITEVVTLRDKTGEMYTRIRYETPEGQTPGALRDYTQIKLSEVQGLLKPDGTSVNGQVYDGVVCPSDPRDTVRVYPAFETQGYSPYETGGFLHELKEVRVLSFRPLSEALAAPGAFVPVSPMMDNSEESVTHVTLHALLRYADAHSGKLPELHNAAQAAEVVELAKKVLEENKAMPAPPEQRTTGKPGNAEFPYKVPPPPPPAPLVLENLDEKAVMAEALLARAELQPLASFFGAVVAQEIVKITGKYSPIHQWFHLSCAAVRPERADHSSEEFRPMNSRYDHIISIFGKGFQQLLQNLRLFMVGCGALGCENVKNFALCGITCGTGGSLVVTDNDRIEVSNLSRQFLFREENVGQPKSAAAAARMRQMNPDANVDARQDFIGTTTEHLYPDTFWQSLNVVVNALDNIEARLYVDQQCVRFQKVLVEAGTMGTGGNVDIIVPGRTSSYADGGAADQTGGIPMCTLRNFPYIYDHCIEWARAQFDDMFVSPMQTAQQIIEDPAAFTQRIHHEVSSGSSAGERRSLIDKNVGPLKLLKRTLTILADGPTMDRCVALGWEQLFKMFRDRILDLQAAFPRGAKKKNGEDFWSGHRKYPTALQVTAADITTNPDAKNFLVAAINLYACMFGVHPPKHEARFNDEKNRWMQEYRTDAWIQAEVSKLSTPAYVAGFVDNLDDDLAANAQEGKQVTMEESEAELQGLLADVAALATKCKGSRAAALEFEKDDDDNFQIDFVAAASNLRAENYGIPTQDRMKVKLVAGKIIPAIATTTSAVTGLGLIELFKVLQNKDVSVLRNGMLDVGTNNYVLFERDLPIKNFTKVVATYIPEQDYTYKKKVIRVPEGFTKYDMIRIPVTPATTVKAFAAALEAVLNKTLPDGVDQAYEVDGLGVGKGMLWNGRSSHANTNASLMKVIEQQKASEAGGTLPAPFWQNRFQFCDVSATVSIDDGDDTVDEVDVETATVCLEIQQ

[3] = target: AMP-activated protein kinase, AMPK (Homo sapiens) (UniProt P54646+O43741+P54619+Q9UGJ0+Q9Y478+Q13131+Q9UGI9); experiment: AMP-dependent Kinase enzyme assay. An in vitro enzyme assay that detects ADP turnover that is directly proportional to AMPK activity. This uses naive AMPK that is activated during the assay with MK-8722; type: functional; conditions: 30 µM
[4] = target: Sialic acid-binding Ig-like lectin 9 (Homo sapiens) (UniProt Q9Y336); experiment: Hs-Siglec9 ALPHAscreen SOP 20170721; conditions: 10 µM
Sialic acid-binding Ig-like lectin 9 (Homo sapiens), sequence (Q9Y336 whole entry): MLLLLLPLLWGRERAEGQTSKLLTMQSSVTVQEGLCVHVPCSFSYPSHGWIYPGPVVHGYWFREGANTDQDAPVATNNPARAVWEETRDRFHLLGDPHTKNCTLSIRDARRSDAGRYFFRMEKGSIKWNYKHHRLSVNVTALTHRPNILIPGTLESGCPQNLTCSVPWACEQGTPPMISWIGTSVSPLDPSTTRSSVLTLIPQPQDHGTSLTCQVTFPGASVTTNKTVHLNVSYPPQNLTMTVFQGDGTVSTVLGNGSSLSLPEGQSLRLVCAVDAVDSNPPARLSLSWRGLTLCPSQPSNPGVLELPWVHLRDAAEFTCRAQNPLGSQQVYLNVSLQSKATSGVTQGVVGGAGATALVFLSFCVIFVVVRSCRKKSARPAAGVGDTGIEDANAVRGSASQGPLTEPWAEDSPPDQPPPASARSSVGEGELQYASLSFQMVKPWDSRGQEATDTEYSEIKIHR

Trypanosoma cruzi = experiment: Trypanosoma cruzi phosphomannomutase and mannose-1-phosphate guanylyltransferase assay; type: functional; conditions: 10 µM
[5] = target: T2, Arginase-2, mitochondrial (Homo sapiens) (UniProt P78540); experiment: in vitro enzyme assay to detect the production of urea directly proportional to the activity of Arginase II; type: functional; conditions: 33.3 µM; note: in the data most compounds retested in dose-response had high values
T2 sequence (whole entry): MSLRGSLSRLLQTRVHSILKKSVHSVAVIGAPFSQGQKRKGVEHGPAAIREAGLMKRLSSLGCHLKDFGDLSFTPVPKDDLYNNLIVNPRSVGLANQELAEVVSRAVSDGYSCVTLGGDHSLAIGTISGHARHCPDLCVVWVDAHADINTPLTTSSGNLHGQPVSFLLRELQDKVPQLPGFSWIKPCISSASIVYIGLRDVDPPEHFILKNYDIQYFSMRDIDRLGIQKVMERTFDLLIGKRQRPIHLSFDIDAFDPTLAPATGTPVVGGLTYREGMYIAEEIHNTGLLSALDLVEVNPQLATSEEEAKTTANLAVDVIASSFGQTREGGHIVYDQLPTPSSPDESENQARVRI

[6] = target: T3, Proteasome subunit beta (Trypanosoma cruzi) (UniProt O96673); experiment: Trypanosoma cruzi proteasome chymotrypsin-like activity (TcProtChymo) assay.; note: in the data most compounds retested in dose-response had high values; type: functional; conditions: 9.37 µM
T3 sequence (whole entry): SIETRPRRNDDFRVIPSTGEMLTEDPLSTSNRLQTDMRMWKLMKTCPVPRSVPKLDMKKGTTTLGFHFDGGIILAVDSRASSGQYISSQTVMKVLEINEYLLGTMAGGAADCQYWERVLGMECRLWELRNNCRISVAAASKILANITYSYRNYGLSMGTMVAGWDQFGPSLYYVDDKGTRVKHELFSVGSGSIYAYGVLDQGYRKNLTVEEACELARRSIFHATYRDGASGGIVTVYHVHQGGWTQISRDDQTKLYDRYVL

Homo sapiens = organism: Homo sapiens; experiment: To identify inhibition of the IFN signalling (Jak-Stat) pathway via expression of an eGFP reporter gene under the control of an IFN-stimulated response element (ISRE) containing MxA promoter.; type: functional; conditions: 30 µM
[7] = target: T4, Tyrosyl-tRNA synthetase, putative (Trypanosoma cruzi (strain CL Brener)) (UniProt Q4DSP6); experiment: Trypanosoma cruzi tyrosyl tRNA synthetase (TcYRS) _High Tyrosine SOP; type: functional; conditions: 30 µM; note: in the data most compounds retested in dose-response had high values
T4 sequence (whole entry): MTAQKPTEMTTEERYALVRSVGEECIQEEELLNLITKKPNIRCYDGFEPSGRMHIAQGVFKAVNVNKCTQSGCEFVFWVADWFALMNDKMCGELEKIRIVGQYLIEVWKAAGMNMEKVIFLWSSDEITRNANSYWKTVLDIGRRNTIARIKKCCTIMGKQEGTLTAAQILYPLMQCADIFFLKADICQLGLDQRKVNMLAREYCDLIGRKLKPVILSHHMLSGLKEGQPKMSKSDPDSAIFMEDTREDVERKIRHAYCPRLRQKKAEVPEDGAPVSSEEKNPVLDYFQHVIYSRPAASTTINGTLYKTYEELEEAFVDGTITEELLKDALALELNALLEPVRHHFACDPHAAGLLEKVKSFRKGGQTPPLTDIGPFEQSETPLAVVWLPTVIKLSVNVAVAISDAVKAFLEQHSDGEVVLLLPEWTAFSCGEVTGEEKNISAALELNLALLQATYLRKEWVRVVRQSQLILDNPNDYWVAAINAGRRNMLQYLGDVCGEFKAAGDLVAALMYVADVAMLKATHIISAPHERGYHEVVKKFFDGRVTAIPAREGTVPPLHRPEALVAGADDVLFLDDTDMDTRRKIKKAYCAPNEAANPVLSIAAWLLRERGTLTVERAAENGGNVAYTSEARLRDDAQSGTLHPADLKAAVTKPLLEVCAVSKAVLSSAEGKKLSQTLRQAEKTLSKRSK

[8] = target: T4, Tyrosyl-tRNA synthetase, putative (Trypanosoma cruzi (strain CL Brener)); experiment: Trypanosoma cruzi tyrosyl tRNA synthetase (TcYRS) SOP; type: functional; conditions: 30 µM
[9] = target: Chromo domain-containing protein 1 (Saccharomyces cerevisiae (strain ATCC 204508 / S288c) (Baker's yeast)) (UniProt P32657); experiment: ScCHD-1 Enzyme Inhibition Assay; type: functional; conditions: 30 µM; note: in the data most compounds retested in dose-response had high values
Chromo domain-containing protein 1 (Saccharomyces cerevisiae (strain ATCC 204508 / S288c) (Baker's yeast)), sequence (P32657 whole entry, the tested form may be a part): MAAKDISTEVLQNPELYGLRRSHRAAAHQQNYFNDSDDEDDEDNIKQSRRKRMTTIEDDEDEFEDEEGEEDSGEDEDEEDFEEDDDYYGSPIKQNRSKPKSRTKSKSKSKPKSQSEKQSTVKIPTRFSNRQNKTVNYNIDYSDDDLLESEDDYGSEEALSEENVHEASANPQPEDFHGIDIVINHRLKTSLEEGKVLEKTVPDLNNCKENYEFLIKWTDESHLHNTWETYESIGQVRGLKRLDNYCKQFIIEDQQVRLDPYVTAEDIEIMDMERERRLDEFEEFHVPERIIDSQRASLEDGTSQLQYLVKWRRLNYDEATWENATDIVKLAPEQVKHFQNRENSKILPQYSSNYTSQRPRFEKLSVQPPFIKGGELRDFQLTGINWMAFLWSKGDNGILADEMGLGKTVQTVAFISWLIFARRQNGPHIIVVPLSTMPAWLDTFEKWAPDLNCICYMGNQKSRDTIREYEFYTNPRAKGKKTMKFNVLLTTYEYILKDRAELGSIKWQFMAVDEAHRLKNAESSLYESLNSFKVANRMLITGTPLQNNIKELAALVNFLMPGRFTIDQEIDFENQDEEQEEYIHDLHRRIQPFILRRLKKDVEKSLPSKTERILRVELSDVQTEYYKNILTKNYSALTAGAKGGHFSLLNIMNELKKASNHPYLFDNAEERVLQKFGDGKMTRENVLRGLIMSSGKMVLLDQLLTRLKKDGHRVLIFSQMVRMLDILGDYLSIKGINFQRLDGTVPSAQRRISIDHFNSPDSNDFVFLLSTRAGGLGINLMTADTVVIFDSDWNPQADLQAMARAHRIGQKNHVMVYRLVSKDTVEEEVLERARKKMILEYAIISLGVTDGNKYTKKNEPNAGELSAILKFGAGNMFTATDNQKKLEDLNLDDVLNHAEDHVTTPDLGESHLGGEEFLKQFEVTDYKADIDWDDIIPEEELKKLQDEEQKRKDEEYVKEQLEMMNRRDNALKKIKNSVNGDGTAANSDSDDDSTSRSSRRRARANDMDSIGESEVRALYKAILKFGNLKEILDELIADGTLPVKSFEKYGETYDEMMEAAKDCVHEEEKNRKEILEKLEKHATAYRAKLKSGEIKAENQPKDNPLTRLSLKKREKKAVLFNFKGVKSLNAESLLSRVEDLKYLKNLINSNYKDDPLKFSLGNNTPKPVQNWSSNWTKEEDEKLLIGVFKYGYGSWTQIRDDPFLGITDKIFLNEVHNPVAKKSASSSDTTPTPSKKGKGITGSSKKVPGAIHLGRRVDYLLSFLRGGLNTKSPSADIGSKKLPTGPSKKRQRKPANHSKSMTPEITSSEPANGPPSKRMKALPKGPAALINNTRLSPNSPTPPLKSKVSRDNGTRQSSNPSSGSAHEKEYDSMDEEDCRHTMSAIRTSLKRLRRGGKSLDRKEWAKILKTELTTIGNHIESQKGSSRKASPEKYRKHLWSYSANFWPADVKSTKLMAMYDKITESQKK

Protein translocase subunit SecA (Escherichia coli (strain K12)), sequence (P10408 whole entry): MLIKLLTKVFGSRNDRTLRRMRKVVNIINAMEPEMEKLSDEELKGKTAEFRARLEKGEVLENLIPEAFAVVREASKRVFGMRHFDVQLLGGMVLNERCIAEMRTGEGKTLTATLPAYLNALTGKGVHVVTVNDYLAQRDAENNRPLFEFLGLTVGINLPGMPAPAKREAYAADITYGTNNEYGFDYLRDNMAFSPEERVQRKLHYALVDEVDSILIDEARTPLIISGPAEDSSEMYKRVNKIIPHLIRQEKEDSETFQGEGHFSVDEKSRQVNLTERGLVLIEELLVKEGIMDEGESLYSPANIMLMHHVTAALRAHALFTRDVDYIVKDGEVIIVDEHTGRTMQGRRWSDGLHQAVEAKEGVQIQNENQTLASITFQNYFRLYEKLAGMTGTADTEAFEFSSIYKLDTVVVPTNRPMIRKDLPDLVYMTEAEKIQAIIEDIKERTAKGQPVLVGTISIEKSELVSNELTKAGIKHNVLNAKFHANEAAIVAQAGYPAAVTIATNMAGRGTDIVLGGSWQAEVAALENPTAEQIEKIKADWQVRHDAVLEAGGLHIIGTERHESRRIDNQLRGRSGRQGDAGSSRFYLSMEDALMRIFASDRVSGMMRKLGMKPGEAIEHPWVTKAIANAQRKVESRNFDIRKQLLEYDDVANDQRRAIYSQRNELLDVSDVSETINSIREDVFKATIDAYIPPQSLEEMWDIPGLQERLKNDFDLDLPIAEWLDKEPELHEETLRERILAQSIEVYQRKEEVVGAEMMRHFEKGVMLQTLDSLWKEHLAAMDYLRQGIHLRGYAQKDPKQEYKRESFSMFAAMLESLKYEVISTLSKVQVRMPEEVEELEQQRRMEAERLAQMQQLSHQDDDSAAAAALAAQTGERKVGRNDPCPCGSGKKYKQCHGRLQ

Structure (SMILES)	Percent Effect [1]	Percent Effect [2]	Percent Effect [3]	Percent Effect [4]	Percent Effect (Trypanosoma cruzi)	Percent Effect [5]	Percent Effect [6]	Percent Effect (Homo sapiens)	Percent Effect [7]	Percent Effect [8]	Percent Effect [9]
CC(C)CC(=O)N1CCCn2cnc(CN3CCCC3=O)c2C1	-3.7%	0%	-0.875%	-3.33%	-3.23%	1.74%	-0.429%	-1.05%	2.15%	6.17%	-0.173%
CN(C)CCN(C)C(=O)c1cnc2c(c1)nc(-c1ccccc1Cl)n2C	-6.72%	5.41%	-0.741%	-1.85%	-0.88%	2.23%	-1.29%	8.57%	9.68%	13.6%	-3.61%
CCCn1nc(C)c(CNC(=O)C2COc3c(cccc3OC)C2)c1C (configuration not stated)	-3.57%	2.74%	-2.55%	6.74%	1.19%	-5.59%	15.5%	10.2%	6.25%	16.1%	-3.25%
CC(NC(=O)N(C)Cc1ccsc1)c1ccc2c(c1)CCC(=O)N2 (configuration not stated)	-0.422%	15.8%	5%	7.35%	1.13%	-3.06%	1.67%	3.81%	1.47%	17.1%	-3.52%
COc1ccc(NC(=O)NC(C)(C)c2noc(C)n2)cc1	-5.98%	2.74%	9.96%	-2.01%	0.979%	5%	13.5%	7.14%	4.3%	12.5%	-1.95%
COCC(=O)NCc1cc(=O)n2c(n1)CN(CC1CCOC1)CCC2 (configuration not stated)	0.158%	13.5%	2.63%	-10.2%	0.0978%	-2.23%	8.12%	8.83%	-1.08%	12.8%	-2.53%
O=C(C1COCCO1)N1CCN(Cc2ccc3c(c2)CCO3)CC1 (configuration not stated)	-1.12%	-5.26%	-0.262%	5.55%	1.21%	-2.52%	-0.0846%	-4.94%	3.45%	3.7%	-2.12%
CC(C)(C)NC(=O)CN1CCN(C(=O)Nc2ccc(F)cc2F)CC1	-2.23%	5.48%	8.1%	-2.38%	-8.73%	-0.399%	6.76%	10.3%	3.12%	6.17%	-2.48%
c1ccc(Cn2cc(CNC3CCc4ncnn4C3)cn2)cc1 (configuration not stated)	-3.66%	6.33%	-0.419%	1.15%	0.923%	-3.66%	5.66%	4.51%	3.12%	10.1%	-19.2%
Cc1cnc2n(c1=O)C(CC(=O)NCc1cc(-c3cccs3)on1)CS2 (configuration not stated)	-0.436%	20.8%	11.4%	-23.7%	1.28%	5.81%	6.79%	28.9%	2.12%	16.7%	-11%
CNC(=O)CS(=O)(=O)C1CCN(S(=O)(=O)C2CC2)CC1	-3.71%	0%	-0.0113%	-2.43%	0.979%	1.36%	4.79%	3.03%	3.23%	5%	-0.451%
CC(NC(=O)COc1ccc(F)cc1)c1nnc2n1CCCCC2 (configuration not stated)	-3.7%	16.2%	-13.2%	13.2%	5.19%	-8.02%	0.36%	0.906%	4.43%	18.5%	-14.6%
Cc1ccc(NC2CCN(C(=O)CN(C)C3CC3)CC2)nn1	-4.6%	-6.33%	-0.261%	16.3%	-3.79%	0.645%	6.69%	-12.3%	4.17%	7.59%	-6.68%
Cc1noc2ncc(C(=O)N3CCCC3c3cnn(C)c3)cc12 (configuration not stated)	-1.99%	2.53%	-1.98%	-2%	-2.17%	-3.42%	3.52%	12%	-3.45%	-1.27%	-2.49%
Cc1ccc(CN2CCOC3(CCCN(C(=O)c4ccco4)C3)C2)s1 (configuration not stated)	-0.789%	15.6%	-0.0266%	8.56%	5.41%	-19.3%	17.6%	-8.94%	6.45%	13.6%	-2.11%
COC(=O)C(C)(C)NC(=O)C1CC(=O)N(C)C1 (configuration not stated)	-1.38%	-2.74%	-4.39%	9.64%	2.78%	-0.798%	3.17%	-3.68%	-1.04%	8.64%	4.14%
CC(=O)N1CCN([C@@H]2CC[C@@H](NC(=O)c3cncc(C)c3)[C@H]2O)CC1	-3.3%	-4.05%	8.93%	-4.38%	-3.75%	-2.09%	-3.28%	18.6%	-2.15%	-11.7%	15.5%
Fc1cnc(N2CCCC3(CN(Cc4ccncc4)CCO3)C2)nc1 (configuration not stated)	-2.51%	13.3%	12.9%	-0.573%	-2.95%	1.63%	12.2%	8.63%	8.51%	16.7%	-5.31%
COc1ccccc1CNC(=O)Cn1ncc2c1c(C)nn2C	-2.51%	6.67%	1.32%	6.52%	-7.86%	-15%	12.8%	-0.504%	5.29%	7.69%	-9.43%
Cc1ccc(S(=O)(=O)NC2CC2)cc1C	1.16%	-1.39%	-6.59%	11.8%	0.875%	20.3%	0%	28.3%	-1.05%	0%	0.926%
Cc1ncc2c(n1)CN(CC(=O)Nc1nncs1)CC2	-1.88%	2.63%	-37.1%	5.79%	3.27%	1.08%	6.01%	-6.49%	5.42%	11.1%	-4.76%
O=c1cc2c(nn1CN1CCN(c3ccccc3)CC1)CCC2	-2.18%	12%	-4.49%	2.85%	0%	-1.23%	15%	11.5%	6.35%	15.4%	-9.54%
